# Gli-Sufu antag – Gli-Sufu pathway antagonism. Sufu-KO-LIGHT fibroblasts, Gli luciferase reporter luminescence. inhibition, % at 5 µM. actives 0.74% (n = 340,000). AID 588413;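 active = inhibition above about 55%, limit read from the data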;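 note: 0% = DMSO-treated cells and 100% = wells with medium but no cells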
# Jurkat NFkB inh – lowers PMA/ionomycin-induced NF-kB signal in Jurkat cells | AID 435003 | actives 0.53% (n = 330,000) | inhibition, % at 4 µM | PMA/ionomycin-induced NF-kB luciferase reporter, luminescence; in the data active = inhibition above about 50%
# 697 NFkB inh – inhibitors of the PMA/ionomycin-induced NF-kB reporter in 697 B cells | inhibition, % at 4 µM | 697 B-cell NF-kB luciferase reporter, 16 h | actives 0.33% (n = 330,000); in the data active = inhibition above about 35%
# Beta apoptosis – blocks beta cell apoptosis; INS-1E cytokine-induced death, ATP luminescence, 48 h; percent of positive-control rescue, neutral wells zero; protection from apoptosis, % (no concentration beside the values); actives 0.8% (n = 300,000);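 active = Every replicate reaches about 75%, or at least half do and their mean reaches it too, limit read from the data; inconclusive = At least half of replicates reach the limit but their mean does not; inactive = Under half of replicates reach the limit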;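 note: 0% = cytokine-treated negative control wells and 100% = positive control rescue; higher means more ATP so stronger rescue from cytokine killing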
# Mdm2 MdmX PPI – disrupts the human Mdm2-MdmX interaction. SaOS-2 split-luciferase Mdm2/MdmX complementation, luminescence. inhibition, % at 8 µM. actives 3% (n = 330,000). O15151+Q00987. AID 485346;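 active = inhibition of at least 50% at 8 µM in the primary screen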
# Target sequence (O15151 whole entry, looked up): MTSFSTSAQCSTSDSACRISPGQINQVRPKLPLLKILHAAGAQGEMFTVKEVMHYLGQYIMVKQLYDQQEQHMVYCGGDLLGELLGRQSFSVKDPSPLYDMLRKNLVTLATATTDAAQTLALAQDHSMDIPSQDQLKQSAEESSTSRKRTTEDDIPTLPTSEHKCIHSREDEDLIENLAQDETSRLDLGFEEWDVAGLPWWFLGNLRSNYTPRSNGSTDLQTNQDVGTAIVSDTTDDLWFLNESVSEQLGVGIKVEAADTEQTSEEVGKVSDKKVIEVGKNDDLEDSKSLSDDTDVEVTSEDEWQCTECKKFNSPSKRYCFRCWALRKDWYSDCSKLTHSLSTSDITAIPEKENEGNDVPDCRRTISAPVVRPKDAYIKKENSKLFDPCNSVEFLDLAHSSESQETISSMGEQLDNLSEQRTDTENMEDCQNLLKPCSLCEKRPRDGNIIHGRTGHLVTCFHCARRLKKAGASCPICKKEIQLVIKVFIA
# Target sequence (Q00987 whole entry, looked up): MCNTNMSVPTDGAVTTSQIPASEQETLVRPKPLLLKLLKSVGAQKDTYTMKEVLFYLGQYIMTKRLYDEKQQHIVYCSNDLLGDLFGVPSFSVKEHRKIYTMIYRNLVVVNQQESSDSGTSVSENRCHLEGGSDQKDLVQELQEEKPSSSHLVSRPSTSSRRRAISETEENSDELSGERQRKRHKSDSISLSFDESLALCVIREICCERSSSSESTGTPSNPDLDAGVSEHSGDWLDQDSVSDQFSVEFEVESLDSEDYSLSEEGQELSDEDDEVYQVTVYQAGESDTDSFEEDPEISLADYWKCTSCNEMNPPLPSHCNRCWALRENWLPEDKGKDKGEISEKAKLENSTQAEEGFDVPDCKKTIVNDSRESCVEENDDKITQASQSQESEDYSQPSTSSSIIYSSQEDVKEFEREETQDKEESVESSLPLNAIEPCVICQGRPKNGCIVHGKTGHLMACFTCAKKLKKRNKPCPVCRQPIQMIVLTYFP
# Mdm2 MdmX conf – confirmation of human Mdm2/MdmX interaction inhibitors. shares compounds with Mdm2 MdmX PPI. Mdm2-MdmX binding, luminescent assay. inhibition, % at 8 µM. actives 55% (n = 10,000). AID 489028; in the data active = inhibition above about 40%
# Full FLuc ctr – full-length luciferase inhibition in Mdm2/MdmX counter-screen. SaOS-2 full-length luciferase counterscreen, luminescence. shares compounds with Mdm2 MdmX PPI. inhibition, % at 8 µM. actives 77% (n = 6,200). AID 504607;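 active = mean inhibition at 8 µM reaching about 37%, which flags the compound as non-specific, limit read from the data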;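 note: p53-null SaOS-2 cells with luciferase driven by a doxycycline-inducible promoter; compound on cells about two nights before reading with doxycycline added after day one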
# Numbers without * were called inactive; u = inconclusive; x = no result shown. An excerpt weighted towards active compounds, which were near 4% of everything screened.
SMILES,Gli-Sufu antag,Jurkat NFkB inh,697 NFkB inh,Beta apoptosis,Mdm2 MdmX PPI,Mdm2 MdmX conf,Full FLuc ctr
O=C(COC(=O)C1CCC1)NCc1ccc(F)cc1,-4.5,9.2,6.4,-1.1,2.9,x,x
COc1ccc(-c2oc3ccc(-c4ccc5c(c4)OCO5)cc3c2C#CC2(O)CCCCC2)cc1,-3.0,7.0,-23.9,x,65.0*,29.1,x
COc1ccc(N(Cc2cc(=O)[nH]c3ccccc23)C(=O)CCl)cc1,-6.8,16.2,2.5,-27.2,100.3*,79.3*,62.6*
O=C(CSc1nc(Cc2ccccc2)nc2ccccc12)Nc1nc2c(s1)CCCC2,-13.7,-4.7,-18.2,x,-17.0,x,x
Cc1cccc(OCCNC(=O)c2cccc(Oc3ccc(C(F)(F)F)cc3[N+](=O)[O-])c2)c1,-3.7,35.4,-48.0,1.3,6.5,x,x
COc1ccc2cc3c(N)nn(C(=O)Cc4ccccc4OC)c3nc2c1,-19.4,4.7,-28.5,-4.5,72.5*,67.0*,61.6*
Cc1ccc(N(NC(=O)C(O)(c2ccccc2)c2ccccc2)C(=O)CCl)cc1,3.0,-7.4,-2.5,-9.0,99.6*,97.2*,56.1*
Clc1cccc(Cl)c1CSc1nnc(-c2ccncc2)s1,4.4,-12.5,-42.1,-2.7,77.9*,32.8,x
O=[N+]([O-])c1ccc(Cl)cc1Sc1nc2ccccc2o1,-9.7,2.0,22.0,-1.4,53.8*,16.2,x
O=C(COc1coc(CN2CCc3ccccc32)cc1=O)Nc1ccc([N+](=O)[O-])cc1,-4.6,28.4,10.3,10.4,2.4,x,x
Cc1onc(-c2ccccc2Cl)c1C(=O)N1CCN(c2cccc(Cl)c2)CC1,13.5,46.6,-88.8,x,54.3*,59.1*,56.8*
COC(=O)C1=C(C)N(Cc2ccccc2)C(=NCc2cccc(Cl)c2)N[C@H]1c1cccc(F)c1,22.4,-6.9,2.1,98.2*,100.5*,59.9*,10.6
Cn1c(=O)[nH]c(=O)c2c1nc(N/N=C/c1cccnc1)n2Cc1ccc(Cl)cc1,7.3,13.4,33.9,-1.8,62.4*,16.9,x
COc1cc(-c2ccc3oc(-c4cccc(C)c4)c(C#CC4(O)CCCCC4)c3c2)cc(OC)c1OC,-0.3,8.8,8.2,-0.8,55.8*,11.3,x
Cc1ccc(C)c(NC(=O)CN(C)C(=O)c2ccc(Cl)nc2)c1,32.8,4.6,-12.9,-4.6,-12.5,x,x
CC1CCc2c(C(=O)Nc3ccc(N4CCOCC4)cc3)csc2C1 (centres undefined),-0.2,-6.4,-0.3,1.8,-7.5,x,x
COc1ccc(NC(=O)Cc2ccc(-c3ccccc3)cc2)cn1,-7.0,43.2,-35.8,5.1,51.9*,54.5*,62.0*
COc1ccc(S(=O)(=O)N2CCCC2)cc1C(C)C,0.6,14.5,15.5,0.9,11.8,x,x
COc1ccc(/C=C/C(=O)c2oc3ccc(F)cc3c2C)cc1,5.6,15.6,-10.8,1.3,-12.3,x,x
Cc1ccc(NNC(=O)c2cc(C(C)(C)C)nn2Cc2ccccc2)cc1,-2.0,26.1,18.9,7.4,17.3,x,x
CCOC(=O)N1CCN(S(=O)(=O)c2ccc(C(=O)N(CCN(C)C)c3nc4ccc(Cl)cc4s3)cc2)CC1,-7.4,-33.2,-4.0,2.5,-10.1,x,x
CCN(C(=O)C(C)N1C(=O)/C(=C/c2ccco2)SC1=S)C1CCS(=O)(=O)C1 (centres undefined),-6.2,0.9,-31.1,-16.8,54.8*,1.9,x
FC(F)(F)Sc1ccc(NC(=S)NCc2ccccc2)cc1,2.0,4.4,-8.7,17.7,79.0*,-1.9,x
CCN1CCc2c(sc(NC(=O)c3ccc(S(=O)(=O)N(C)c4ccccc4)cc3)c2C(=O)NC)C1,17.3,5.6,10.5,6.4,58.6*,32.8,x
CC(C)CCNc1nnnc2c1sc1nc(N3CCOCC3)c3c(c12)CC(C)(C)SC3,18.0,-29.4,-6.2,9.1,50.9*,6.2,x
SMILES,Gli-Sufu antag,Jurkat NFkB inh,697 NFkB inh,Beta apoptosis,Mdm2 MdmX PPI,Mdm2 MdmX conf,Full FLuc ctr
COc1ccc(-n2cnc(N)c2C(=O)c2cccc([N+](=O)[O-])c2)cc1,-10.8,8.5,-8.5,-14.4,35.8,x,x
O=C(CN1CC(c2ccccc2)CC1=O)N/N=C/c1cc(Br)ccc1O (centres undefined),24.7,19.0,-12.6,39.0,62.0*,64.8*,43.1*
CC(Oc1ccc2c(=O)c(-c3ccc(Cl)cc3)c(C(F)(F)F)oc2c1)C(=O)O (centres undefined),3.2,-8.1,-3.8,-3.5,-44.2,x,x
COc1ccc(/C=C2\SC(N)=NC2=O)cc1,-11.4,5.7,-17.8,x,17.0,x,x
Cc1ccc(CNC(=O)C2CCCCN2S(=O)(=O)c2ccccc2)cc1 (centres undefined),-5.5,12.8,-3.4,x,9.7,x,x
O=C(Nc1cccc(-c2cnc3ccccc3n2)c1)c1ccccc1,-35.9,0.1,-49.3,12.5,57.4*,-33.8,x
CCC(O)(CC)C(=O)NN(C(=O)CCl)c1ccccc1,-23.9,-14.4,-42.7,22.8,27.3,x,x
O=C(NCCC1=CCCCC1)c1c(O)nc2sccn2c1=O,-5.3,4.0,-30.4,-2.7,79.9*,57.2*,67.5*
CCOC(=O)c1cc(-c2ccc(C)cc2)n(CCC(=O)N2CCN(c3ccccn3)CC2)c1C,38.6,2.7,-31.8,1.3,11.2,x,x
CC(C)COc1ccc(C(=O)Nc2ccc(NC(=O)c3ccco3)c(Cl)c2)cc1,-0.2,-27.8,-0.6,10.0,59.7*,10.3,x
CN(C)CCCN(C(=O)c1cc(-c2cccs2)nc2ccccc12)c1nc2c(F)cccc2s1,11.8,-2.4,-3.3,x,57.0*,30.6,x
Cc1onc(-c2ccccc2)c1C(=O)NC(=S)Nc1sc2c(c1C#N)CCCC2,-0.1,-11.1,-24.0,6.8,-8.8,x,x
Cc1nnc(NC(=O)c2ccc(F)c(S(=O)(=O)N3CCOCC3)c2)s1,8.2,-2.9,-15.2,1.8,-7.6,x,x
CCC(Sc1nc2cc(OC)c(OC)cc2c(=O)n1CCc1ccc(S(N)(=O)=O)cc1)C(=O)NCCOC (centres undefined),-1.1,2.5,3.0,7.0,-16.7,x,x
COc1ccc(CC(=O)NNC(=O)CSc2ccc(C)cc2)cc1,11.5,-2.8,4.1,-5.3,16.9,x,x
CCN(CC)S(=O)(=O)c1ccc(NC(=S)Nc2ccc(F)cc2)cc1,4.4,8.3,-4.9,-10.5,2.9,x,x
COc1ccc(-n2c(SCCC#N)nnc2-c2cc(Cl)ccc2OC)cc1Cl,7.4,18.0,-7.8,0.3,53.9*,64.5*,50.9*

# Screening data as filed in PubChem.
